Compounds without any hit were thinned out: in the full panel of roughly 83,000, 20% have a hit.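 Growth was measured after 48 h exposure to one concentration of compound in 96-well plates. Values under 10 count as active.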 A number with no mark means an inactive call. The source made the active and inactive calls.
Legend:
Test in all cases: NCI-60 one-dose screen, 48 h (100 = growth as untreated, 0 = no growth, -100 = all killed)
Details in all cases: 10 µM unless noted
SK-MEL-2 melanoma = tested on: SK-MEL-2 melanoma
EKVX NSCLC = tested on: EKVX NSCLC
SN12C renal = tested on: SN12C renal
UO-31 renal = tested on: UO-31 renal
TK-10 renal = tested on: TK-10 renal
ACHN renal = tested on: ACHN renal
CAKI-1 renal = tested on: CAKI-1 renal
A498 renal = tested on: A498 renal
MOLT-4 leukemia = tested on: MOLT-4 leukemia

SMILES	growth (SK-MEL-2 melanoma)	growth (EKVX NSCLC)	growth (SN12C renal)	growth (UO-31 renal)	growth (TK-10 renal)	growth (ACHN renal)	growth (CAKI-1 renal)	growth (A498 renal)	growth (MOLT-4 leukemia)
CCN(CC)c1nc(SCC(=O)Nc2nc3ccc(C)cc3s2)nc(-c2ccccc2)c1C#N	92%	81%	94%	68.8%	94.6%	94.8%	75.4%	81%	79.7%
O=C(/C=C/c1ccco1)c1ccc(Nc2nc(Nc3ccc(F)cc3)nc(Nc3ccc(Cl)cc3)n2)cc1	59.4%	75.5%	81.1%	85.3%	84%	89.1%	80%	30.8%	-99.1% (active)
Cn1c(-c2c(N)n(Cc3cccnc3)c3nc(C#N)c(C#N)nc23)nc2ccccc21	107%	87.1%	106%	31.5%	55.5%	85.8%	92.1%	98.9%	74.1%
N#C/C(=C\c1ccc(Br)cc1)n1nnc2cc(F)c(F)cc21	29.5%	69.8%	17%	33.9%	32.1%	24%	22.9%	26.8%	1.95% (active)
NS(=O)(=O)c1cnccc1Oc1cccc2cccnc12	107%	97.1%	99.4%	78.3%	107%	102%	111%	99.1%	93%
Cc1cc(C)c2c(-c3nnc(N)s3)cc(=O)oc2c1	114%	97.2%	99.3%	88%	108%	105%	89.3%	79.9%	106%
CCN(CC)c1ccc(C(=O)c2ccc(N(CC)CC)cc2)cc1	18.7%	55%	40.8%	60.4%	35.1%	53.1%	43.4%	41.1%	24.3%
CC/C=C1/C(=O)C=C[C@@H]1C/C=C\CCCC(=O)O	87%	101%	79.9%	103%	105%	85.5%	84.9%	104%	9.64% (active)
COc1ccc(-c2csc(C3=C(O)CN(C(C)C)C3=N)n2)cc1OC	133%	94.3%	97.4%	3.91% (active)	94.4%	103%	82.1%	89.6%	87.2%
Fc1cnc(NC2CC2)nc1-c1cnc2ccc(N3CCOCC3)cn12	-34.1% (active)	-19.5% (active)	8.74% (active)	7.85% (active)	6.32% (active)	3.03% (active)	4.17% (active)	-29.5% (active)	2.32% (active)
Cc1cccc(-c2nc(N(C)c3ccc4ncsc4c3)c3ccccc3n2)n1	85.1%	85%	93.6%	77.7%	105%	94.6%	77.5%	78.8%	76.4%
O=C1C=C[C@]2(C[C@@H](c3cccc(C(F)(F)F)c3)O[C@@H](c3cccc(C(F)(F)F)c3)O2)O1	-26.7% (active)	80.9%	0.629% (active)	-77.3% (active)	-85.5% (active)	-49.4% (active)	32.8%	31%	3.17% (active)
N/C(=N\c1nc2ccccc2s1)NC(=O)Nc1cccc(Cl)c1	28.9%	49.7%	40.9%	46.8%	69.2%	44.7%	23.9%	10.7%	31.1%
C=C1C(=O)O[C@H]2[C@H]1CC/C(COC(=O)C(=O)c1c[nH]c3ccccc13)=C\CC[C@@]1(C)O[C@@H]21	-57.5% (active)	48.2%	-46.7% (active)	-93.3% (active)	-32.3% (active)	-36% (active)	-33.8% (active)	-17.9% (active)	-24.6% (active)
COc1ccc2oc3c(C)c4c(c(C)c3c2c1)C(=O)N(Cc1ccccc1)C4=O	105%	92.9%	89.8%	80.7%	120%	88.3%	81.1%	109%	106%
Cc1cc(Cl)ccc1Nc1nc(C(F)(F)F)ccc1C(=O)N/N=C/c1ccc(N(C)C)cc1	-6.44% (active)	26.3%	57.7%	22.7%	25.8%	24.6%	22.6%	34.7%	12.8%
COc1cc(CCC[P+](c2ccccc2)(c2ccccc2)c2ccccc2)cc2c1OCO2	6.71% (active)	28.3%	35.9%	88.2%	19.5%	91.8%	86%	45.9%	53.5%
CC(=O)OC1CCC2(C)C(=CC3C4CCC(=O)C4(C)CCC32)C1 (stereo unspecified)	93%	109%	96.4%	96.2%	108%	101%	101%	154%	103%
CN(C)c1ccc(/C=C/C(=O)c2cccc(Nc3nc(Nc4ccccc4)nc(Nc4ccccc4)n3)c2)cc1	62.1%	77.8%	91.6%	73.5%	90.9%	90.6%	91.6%	76.8%	80.6%
Cc1cccc(Cc2cnc(NC(=O)/C=C/c3ccco3)s2)c1	30.8%	33.7%	29.3%	37.3%	52.8%	35.3%	30.4%	13.8%	15.9%

SMILES	growth (SK-MEL-2 melanoma)	growth (EKVX NSCLC)	growth (SN12C renal)	growth (UO-31 renal)	growth (TK-10 renal)	growth (ACHN renal)	growth (CAKI-1 renal)	growth (A498 renal)	growth (MOLT-4 leukemia)
C[C@@]1(CCC#N)[C@H]2CC[C@@H]3[C@H]4[C@H](C(=O)/C=C/c5cccnc5)CC[C@]4(C#N)CC[C@@]3(C)[C@]2(C)CC[C@H]1C(=O)/C=C/c1cccnc1	77.7%	98.1%	65.4%	87.3%	101%	56.3%	68.7%	99%	11.7%
CCN1C(=O)N(CC)C2Nn3c(s/c(=C4\C(=O)N(C)c5ccccc54)c3=O)=NC21 (stereo unspecified)	48.2%	71.2%	43.4%	48.6%	8.83% (active)	46.9%	36%	-2.65% (active)	60.5%
COc1ccc(C(=O)COc2ccc(/C=C3\Oc4ccccc4C3=O)cc2)cc1	103%	99%	97.2%	-44.4% (active)	136%	101%	91%	106%	81.7%
CCCCCCCC/C=C\CCCCCCCCOc1ccccc1CC(=O)NCC[N+](C)(C)C	96.4%	83.4%	67.5%	79.6%	9.37% (active)	68.2%	50.7%	100%	77.3%
N#C/C(=C\c1ccc2c(c1)OCO2)n1nnc2cc(F)c(F)cc21	78.7%	82.7%	68.3%	61.3%	101%	65.1%	50.7%	44.9%	63.9%
Cc1ccc(C2SCC(=O)N2Cc2ccccc2)cc1 (stereo unspecified)	100%	89.5%	94.8%	83.8%	99.5%	100%	84.4%	109%	84%
COc1ccc2c(c1)O/C(=C/c1ccc(OCC(=O)c3ccccc3)cc1)C2=O	108%	97%	107%	-29.2% (active)	115%	99.5%	103%	170%	90.3%
COc1ccc(Cl)cc1NC(=O)C(Br)C(Br)C(=O)O (stereo unspecified)	-24.7% (active)	90.9%	59.3%	71.2%	111%	78.7%	96.3%	86.6%	16.9%
O=C(NC(CSSCC(NC(=O)c1ccccc1)C(=O)O)C(=O)O)c1ccccc1 (stereo unspecified)	97.3%	103%	102%	91.8%	101%	102%	91.6%	86.1%	-1.1% (active)
C=CCn1c(C)nc2cc(Nc3nc(Cl)nc4ccccc34)ccc21	99.5%	93.7%	97.3%	93.8%	114%	103%	87.2%	55.4%	78.7%
COC(=O)c1c2c(c(C)[n+]([O-])c1C)C(=O)C(NCc1ccc(F)cc1)=CC2=O	30.6%	58.8%	-2.05% (active)	71.9%	81.4%	48.3%	50.7%	98.6%	-19.6% (active)
Oc1c(CN2CCCC2)cc(COCc2ccc(Br)cc2)c2cccnc12	-18% (active)	27.5%	12%	-13.9% (active)	7.24% (active)	0.47% (active)	1.4% (active)	-1.12% (active)	-8.18% (active)
Cc1ccc2nc(NC(=O)CSc3nc(-c4ccccc4)c(C#N)c(=O)n3Cc3ccccc3)sc2c1	85.7%	90.2%	92%	67.4%	119%	92.6%	69%	85.7%	93.8%
N#Cc1c(-c2ccccc2)cc(-c2ccc(Nc3nc(Nc4ccc(F)cc4)nc(Nc4ccc(F)cc4)n3)cc2)nc1N	79.7%	88.9%	90.3%	90.4%	94%	107%	99.8%	91.7%	17.3%
O=C(O)CN1C(=O)CCC1=O	118%	95.4%	102%	102%	107%	96%	102%	97.4%	114%
C=C(C)[C@@H]1CC[C@]2(C(=O)NC3CCCCC3)CC[C@]3(C)[C@H](CC[C@@H]4[C@@]5(C)CCC(=O)C(C)(C)[C@@H]5CC[C@]43C)[C@@H]12	95%	93.9%	86%	76.1%	95.2%	99.8%	76.6%	83.3%	88%
CN1CCN(C(=O)c2c3c(n4ccccc24)C(=O)c2ncccc2C3=O)CC1	80%	91.5%	45%	35.2%	89.3%	32%	35.7%	51.5%	103%
N#Cc1c(-c2ccccn2)[nH]c(=S)[nH]c1=O	93.7%	101%	112%	84.6%	94.3%	108%	98.8%	89.6%	99.3%
COc1ccc2occ(C3=C(c4c[nH]c5ccccc45)C(=O)N(O)C3=O)c2c1	102%	93.1%	95.9%	61.9%	126%	95.3%	83.6%	118%	102%
